# FMDV antiviral – High Throughput Screening for Foot and Mouth Disease Virus Antivirals; actives 1.2% (n = 410,000); FMDV antiviral cell-based qHTS; Potency, µM (titrated, usually from 57.9 µM), without a hit: at the top dose activity change, negative = inhibition, most hits filed as inhibitors; calls by dose curve; tested in HEK293T cells; also: read-out not given here; nearly all actives have a fitted effect of over 45% in size
# RE007 growth inh – qHTS Assay for Inhibitors of the HIV-1 protein Vpr | actives 0.21% (n = 360,000) | AID 651644, 2012 | S. pombe RE007 Vpr strain, BacTiter-Glo ATP luminescence, 24 h | Potency, µM (highest dose often 92.2 µM), for the others: top-dose activity change, negative = less growth, actives largely listed as inhibitors; active = well fitted falling curve with a large enough effect; inconclusive = small, poorly fitted or top-dose-only effect; inactive = no such curve, though single readings can be large or run the other way; also: nearly all actives have a fitted effect of over 50% in size
#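 Fission yeast strain RE007, carrying one chromosomally integrated HIV-1 vpr copy, was seeded at OD 0.01 in PMG+AL medium with 23 nL pinned compound. After 24 h at 30 °C and 99% humidity, viability was read by BacTiter-Glo luminescence.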
# Sm TGR block – qHTS Assay for the Inhibitors of Schistosoma Mansoni Peroxiredoxins. Schistosoma mansoni thioredoxin glutathione reductase (TGR), Q962Y6. purified TGR, DTNB reduction, TNB absorbance 405 nm. Potency, µM (highest dose often 114 µM), without a hit: at the top dose activity change, negative = inhibition, usual class: inhibitors. actives 3% (n = 360,000). AID 485364, 2010; also: nearly all actives have a fitted effect of over 60% in size
#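 First, TGR (20 nM dispensed) and NADPH were mixed with compound. Second, a 15 min room-temperature incubation followed. Third, further NADPH and then DTNB were added to start the reaction. Finally, TNB absorbance was monitored kinetically.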
# Tb PYK inh – qHTS of Trypanosoma Brucei Inhibitors; pyruvate kinase (Trypanosoma brucei), Q57TT1; TbPYK enzyme, Kinase-Glo Plus ATP luminescence, 45 min; Potency, µM (series often up to 76.8 µM), inactives show at the top dose activity, negative = inhibition, most hits filed as inhibitors; actives 0.12% (n = 410,000); also: nearly all actives have a fitted effect of over 50% in size
#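 Enzyme and substrate buffer are dispensed first and compound is pin-transferred. ADP at 130 uM final then starts the reaction, which runs 45 min at room temperature. Detection reagent is added for 10 min before luminescence is imaged.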
# Active calls of the source: *; ? = inconclusive; · = no result shown; [ ] = another dose, or the depositor's remark. An excerpt weighted towards active compounds, which were near 3.7% of everything screened. Unless noted, calls follow the shape of the dose curve; as a rule, active = well fitted curve in the direction sought with a large enough effect; inconclusive = small, poorly fitted or top-dose-only effect, or another doubt; inactive = no such curve, though single readings can be large; an effect the other way counts as inactive or inconclusive. % is scaled to controls: 0 for no effect and ±100 for the full control effect; potency is read from the fitted curve at half-maximal effect.
SMILES,FMDV antiviral,RE007 growth inh,Sm TGR block,Tb PYK inh
Cc1c(S(=O)(=O)c2ccccn2)c(N)n(Cc2ccccc2)c1C,12%,2%,2µM*,-2%
COCCOC(=O)C1=C(C)NC(=O)NC1c1ccc(-c2ccc(F)cc2)o1 (configuration not stated),-3%,-5%,10µM*,-5%
Cc1ccc(-n2ncc3c(N4CCCCCC4)ncnc32)cc1C,56µM*,·,5%,-8%
CCOC(=O)C1CCN(Cc2ccc(O)c3ncccc23)CC1,-26%,-8%,2.8µM*,-4%
CC(C)C[C@H](NC(=O)CNC(=O)c1cc(Cl)ccc1Cl)B(O)O,·,·,·,1%
O=C(NCCC(=O)N1CCN(c2ccc(F)cc2)CC1)c1ccco1,-2%,-6%,45µM*,3%
CC(=O)c1cccc(OCC(=O)N2CCN(c3ccc(C(F)(F)F)cn3)CC2)c1,?,-18%,-4%,9%
CCCCCCCN(CC)CCCC(O)c1ccc(NS(C)(=O)=O)cc1 (configuration not stated),·,·,·,1%
C/C=C(\C)C(=O)NCCN1C2=NC[C@H](Cc3ccc(O)cc3)N2C[C@H]1Cc1ccc(O)cc1,-16%,-9%,50µM*,2%
Oc1c(C(c2ccccn2)N2CCC(Cc3ccccc3)CC2)cc(Cl)c2cccnc12 (configuration not stated),22µM*,?,3.5µM*,31%
Cc1cc(NC(=O)c2ccc3c(c2)OCO3)ccc1NC(=O)c1ccco1,32%,-16%,-2%,-9%
Oc1ccc(COC2CCN(Cc3ccccc3)C2)c2cccnc12 (configuration not stated),·,·,45µM*,·
CC1CN(CC(=O)NCC2(N3CCOCC3)CCCC2)Cc2cc(Cl)ccc2O1 (configuration not stated),-4%,·,·,·
Cc1ccc(NNC(=O)c2ccno2)cc1C,-2%,67%,50µM*,0%
CCOc1cc(/C=N/NC(=O)C(N)=O)cc(Br)c1O,-8%,-5%,50µM*,-8%
O=C(Nc1cc(F)ccc1F)c1cc2nc(-c3ccco3)cc(C(F)(F)Cl)n2n1,-5%,·,22µM*,0%
Cc1ccc(CN(C)C(=O)c2ccc(S(=O)(=O)N(C)c3ccccc3)cc2)o1,0%,-7%,11µM*,?
Cc1ccc(N2C(=O)NC(=O)/C(=C/C=C/c3ccco3)C2=O)cc1,?,-6%,?,-24%
CN(C)C(=O)CNC(=O)Cc1ccccc1,·,·,·,0%
COc1cccc(CNC(=O)c2ccc3nc(N4CCCCC4)sc3c2)c1OC,-1%,·,0%,2%
COC(=O)c1ccc(CN2CCN(Cc3ccc(C(=O)OC)o3)CC2)o1,8%,3%,35µM*,-9%
CCOC(=O)c1cc(-c2ccc(F)cc2)n(CCC(=O)NCCc2ccc(C)cc2)c1C,-5%,·,-7%,-20%[15.4 µM]
CN(C)CCNC(=O)CN1N=C(c2ccccc2)CCC1=O,-22%,·,-1%,-7%
COc1ccc(Cl)cc1C(=O)Nc1nnc2n1CCS2,-7%,·,-1%,-1%
CCCc1nnc2n1N=C(c1ccc(C)cc1)CS2,-10%,2%,45µM*,-4%
SMILES,FMDV antiviral,RE007 growth inh,Sm TGR block,Tb PYK inh
CCC(NC(=O)C(C)NC)C(=O)N1CCCC1C(=O)NC1CCCc2ccccc21 (configuration not stated),-8%,-15%,32µM*,1%
O=C1CCC2S/C(=C/Nc3ccc(C(F)(F)F)cc3)C(=O)N12 (configuration not stated),8.9µM*,15%,-4%,-16%
Cn1cccc1C1C(C#N)=C(N)OC2=C1C(=O)CC(C)(C)C2 (configuration not stated),3%,-14%,-11%[57.1 µM],6%
Cc1cc2c(cc(C(=O)NCCCN3CCOCC3)n2Cc2ccc(Cl)cc2)o1,-14%,0%,35µM*,-25%
O=C(Nc1ccc(Cc2ccncc2)cc1)C1CCC(N2C(=O)C3C4C=CC(C5CC45)C3C2=O)CC1 (configuration not stated),14µM*,-9%,-8%,0%
O=C(CCCN1C(=O)/C(=C/c2ccccc2Cl)SC1=S)NNC(=O)c1ccc(Cl)cc1Cl,8.9µM*,-1%,8%,9%
Cc1ccc(CN2CCN(Cc3nc4ccccc4nc3C)CC2CCO)cc1 (configuration not stated),-21%,-12%,32µM*,-7%
